In PubChem BioAssay (Tox21) one finds Potency data, which are given here for 40 molecules.

“And” between values parts separate entries of the source, which are not always exact repeats. Equal values may be shown once. Inconclusive results are not listed. A call without a number means that no potency is given here. The source made the active and inactive calls. Calls come from the whole dose curve; as a rule, active = well fitted cell-killing curve with a large enough effect in the repeat runs; inconclusive = weak or mixed curves, or effect the other way; inactive = flat fitted curve, though single readings scatter.
Potency is the fitted concentration of half-maximal effect.

The experiment in a line: cAMP Responsive Elements (CRE) small molecule agonists, cell-based qHTS assay: qHTS cell viability counter screen (AID 2060914).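 Note: viability read after 3 h of compound exposure; nearly all actives have a fitted effect of over 50% in size.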 The following applies: CRE-bla HEK293T viability, CellTiter-Glo luminescence, 5 h; series mostly up to 92.4 µM. In short, it runs like this:
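CRE-bla HEK 293T cells, plated 18 h at 37 °C, were exposed to compounds for 3 h at 37 °C/5% CO2. Viability was then measured in the same wells by CellTiter-Glo luminescence after 30 min at room temperature.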
`Oc1ccc(-c2ccccc2)c(Cl)c1`: the Potency result is “inactive”.
In the case of `C=CC(=O)OCC(O)COc1ccccc1` (stereo not given) it was “inactive”; in that of `CCCCCCCCCC`, “inactive”; in that of `CC(C)(C)c1csc(-c2cc3cc(OCc4ccccc4CC(=O)O)ccc3o2)n1`, “inactive”.
In the case of `CCCCCCC#CC(=O)OC`, the Potency entry was “inactive”.
For `CC(C)CCCCCCN`, the Potency entry is “inactive”.
To `O=C(O)CCC(=O)Nc1ccc(S(=O)(=O)Nc2nccs2)cc1` belongs “inactive”.
For the molecule `O=c1cc(-c2ccccc2)oc2cc(O)cc(O)c12`, the Potency result is “inactive”.
`CCOCCn1c(C2CCN(CCc3ccc(C(C)(C)C(=O)O)cc3)CC2)nc2ccccc21`: the Potency result is “inactive”.
In the case of `COC(CC(C)CCCC(C)(C)O)OC` (stereo not given) it was “inactive”; in that of `OC[C@H]1O[C@@H](OCCc2ccc(O)cc2)[C@H](O)[C@@H](O)[C@@H]1O`, “inactive”.
In the case of `O[Si](c1ccccc1)(c1ccccc1)c1ccccc1` it was “inactive”; in that of `CC(O)(c1ccc(Cl)cc1)c1ccc(Cl)cc1`, “inactive”.
To `CCN1C=CN(C)C1C` (stereo not given) belongs “inactive”; to `ClC/C=C/CCl`, “inactive”.
Turning to `O=C1Nc2ccc(Cl)cc2[C@@](C#CC2CC2)(C(F)(F)F)O1`, the Potency result is “inactive”.
Take `O=C(Oc1ccccc1C(=O)O)c1ccccc1O`: the Potency entry was “inactive”.
For `NC(=O)n1c(O)c(C(=O)c2cccs2)c2cc(Cl)ccc21`, the Potency result was “inactive”.
Turning to `CC1CCC2CC1C2(C)C` (stereo not given), the Potency result was “inactive”.
In the case of `Nc1cccc(N)c1` it was “inactive”; in that of `COc1ccc2c(c1)CCCC2=O`, “inactive”; in that of `CCCCCCCCCCCCCOS(=O)(=O)O`, “inactive”.
As to `Nc1ccc(S(=O)(=O)Nc2nccs2)cc1`, the Potency result was “inactive”.
Turning to `CCCCCCCCCCCCCCCC(=O)OC[C@H](O)[C@H]1OC(=O)C(O)=C1O`, the Potency result was “inactive”.
In the case of `Cc1ccc(C(=O)Nc2ccc(S(=O)(=O)O)c3cc(S(=O)(=O)O)cc(S(=O)(=O)O)c23)cc1NC(=O)c1cccc(NC(=O)Nc2cccc(C(=O)Nc3cc(C(=O)Nc4ccc(S(=O)(=O)O)c5cc(S(=O)(=O)O)cc(S(=O)(=O)O)c45)ccc3C)c2)c1` it was “inactive”; in that of `COC(=O)C(C)(C)C`, “inactive”.
Consider `O=C1c2ccccc2Cc2ccccc21`, for which the Potency entry was “inactive”.
To `CC(=O)[O][Al][O]C(C)=O` belongs “inactive”; to `CCCOCCOCCOCCO`, “inactive”; to `C[C@H](CCC(=O)O)[C@H]1CC[C@H]2[C@@H]3CC[C@@H]4C[C@H](O)CC[C@]4(C)[C@H]3C[C@H](O)[C@]12C`, “inactive”.
Regarding `CC(C)(C)c1cc(/C=C2\SC(=N)NC2=O)cc(C(C)(C)C)c1O`, the Potency entry was “inactive”.
With `CN(C)c1ccc(C(=C2C=CC(=[N+](C)C)C=C2)c2ccc(N(C)C)cc2)cc1`, the Potency is 48.3 µM (active) and 61.1 µM (active) and 29.8 µM (active).
To `CCCCCCCC/C=C\CCCCCCCCN` belongs “inactive”.
In the case of `CCCCC(CC)COC(=O)c1ccc(O)cc1` (stereo not given) it was “inactive”; in that of `O=C(O)c1cc(O)c2ccccc2c1O`, “inactive”.
`Cc1oc2c(NC(=O)c3c(Cl)cccc3Cl)cccc2c1C(C)(C)O`: the Potency result is “inactive”.
On to `CCOC=C(C(=O)OCC)C(=O)OCC`, for which the Potency entry was “inactive”.
Regarding `NCCCOCCOCCOCCCN`, the Potency entry was “inactive”.
Take `Cc1ccc(S(=O)(=O)NC(=O)NN2CCCCCC2)cc1`: the Potency result is “inactive”.
In the case of `C=CCOC(=O)CCCCCC` it was “inactive”.
